This test relates to PXR:RXRa (NR concentration 270 nM, RXRa partner concentration 90 nM). Kind of test: PBM binding z-score (relative to random genomic background probes); higher = stronger binding; sequences stand for … in GC…GCGATTGACAGCGTAGAATGAAGG
The essentials:
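Ligand-free nuclear receptor dimers were bound for 1 h to custom Agilent 4×180K protein-binding microarrays. Detection used antibodies against each partner (one per run). Binding z-scores rest on regression-normalized fluorescence, with random background probes as the reference.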
AGTCGAAGTTCACTAGGTAACGTAAGATTCAGCT showed a PBM binding z-score of 1.88.
Consider GCTAGTTGGTCCGTAAAAGGTCACACACCGGTCG, for which the PBM binding z-score is 4.94.
Take CGAACTAGGTCAGAACAGGACAGTGAAGGATGAT: the PBM binding z-score amounted to 0.787.
Regarding CGAAATAGGTCAGAACAGGACAGTGAAGGATGAT, the PBM binding z-score came out at 1.69.
TAGCCTAGGTCATTCTGGGGCCAGTATAGAAAGC registered a PBM binding z-score of 2.29.
The same measure for ATACCAAGGTGATCGTGACGTCGTTGATACTAAC: 0.0619; for CGTCCAAGGTCAAGGTTAGTGAAAGAGACTCGAA: 3.81.
As for TCGAGTAGGTTAGTCGGGGGATTCAGCCAACATA, the PBM binding z-score came out at 0.855.
The sequence GCTCGGAGGGCAAGGTCAGAGCTTTGTCCGTAGA came in with a PBM binding z-score of 2.07.
The same measure for CCGAGTAGGTTATGGGGCATTCATGCAACGGTGA: 0.114; for ACTAGCAGTCCAAGGGTCACTCAAGATTAGTCCG: 3.03; for ATCGAAAGGTCCTGAGGTGAGTATACAGAAAGGC: 0.102.
On to AGTCAAAGTTCACTTGGTAACGTAAGATTCAGCT, for which the PBM binding z-score was 4.17.
As to TCTAGCACGCCAGAGGGTCACTCAAGAGGTACGG, the PBM binding z-score is 1.56.
In turn, CCAACTAGGTCAAGGTCAAAGTCGGTTTGTGCCA gave a PBM binding z-score of 5.31.
Regarding TCAGACAGGTGAAGGTAACACAGGTACGCAGTCG, the PBM binding z-score worked out at 1.02.
The sequence TTACCAAGGTGAGCTGAGGTCGTCGATCCAACTC showed a PBM binding z-score of 3.92.
In turn, TCATATAGGTAAATGCTAGGTGAGAGTCCGATCT registered a PBM binding z-score of 0.187.
With TCTTGTAGATTAAAGGTTAAGAAAGCCGAAGCCT, the PBM binding z-score was found to be 1.13.
TCAGACAGGTGCAGGTAACTCAGGTACGCAGTCG had a PBM binding z-score of 0.426.
With CGTCAAAGTTCAACTAAAGTAACGTAAAGCACGC, the PBM binding z-score turned out to be 4.82.
For AATACAGGGTCACTAGGCCAGACTAGGTACGAAT, the PBM binding z-score was 3.06.

The record behind these values is the supplement of paper PMC6555819.
